Only some compounds are listed: those with a hit (about 1.1% of all), similar ones and a draw of the others.
TrxR1 substrate = substrates of rat thioredoxin reductase 1 | O89049 | purified TrxR1 substrate turnover, NADPH consumption readout | Potency, µM (top dose mostly 114 µM), for the others: top-dose activity change, negative = substrate turnover | 390,000 tested, 0.01% active | AID 588456; also: potency is read from the fitted curve at half-maximal effect; nearly all actives have a fitted effect of over 50% in size
Target sequence (O89049 whole entry, looked up): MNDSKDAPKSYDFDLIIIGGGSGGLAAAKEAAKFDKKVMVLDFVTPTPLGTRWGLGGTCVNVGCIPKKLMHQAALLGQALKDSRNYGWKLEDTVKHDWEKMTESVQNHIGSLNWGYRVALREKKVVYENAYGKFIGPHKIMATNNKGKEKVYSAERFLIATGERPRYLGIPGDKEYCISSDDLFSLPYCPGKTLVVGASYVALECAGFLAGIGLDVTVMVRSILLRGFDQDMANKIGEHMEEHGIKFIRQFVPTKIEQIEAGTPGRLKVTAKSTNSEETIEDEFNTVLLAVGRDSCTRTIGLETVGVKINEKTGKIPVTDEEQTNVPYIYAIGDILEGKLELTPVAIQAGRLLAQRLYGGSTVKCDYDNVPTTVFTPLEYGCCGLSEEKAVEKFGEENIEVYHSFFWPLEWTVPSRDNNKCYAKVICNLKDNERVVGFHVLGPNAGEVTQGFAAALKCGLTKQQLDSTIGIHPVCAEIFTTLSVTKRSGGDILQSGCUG
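Rat TrxR1, dispensed at 90 nM, was prereduced with 400 uM NADPH (final) for 5 min at ~22 deg C, then incubated with compound 15 min before 400 uM selenite. A first-read NADPH fluorescence drop versus no-compound background flagged substrates.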
LDHA block = inhibitors of human lactate dehydrogenase A; 480,000 tested, 0.15% active; activity change, % (values are at about 110 or 230 µM); purified LDHA, NADH/diaphorase-resazurin fluorescence; active compounds read low; in the data active = activity change below about -30%; inconclusive = mostly about -25% to -30%;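 also: plate controls were DMSO wells for no effect and wells without enzyme for full effect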
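Resorufin fluorescence (ex540/em590), read at 0 and 20 min after diaphorase/resazurin addition, reports the NADH left after a 5 min room-temperature reaction of 2 nM human LDH5 with 0.06 mM NADH and 0.2 mM pyruvate.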
TrxR1 inh = blocks rat thioredoxin reductase 1; recombinant rTrxR1, NADPH fluorescence consumption, selenite substrate; Potency, µM (highest dose often 114 µM), inactives show top-dose activity change, negative = inhibition, most hits filed as inhibitors; 390,000 tested, 1% active; AID 588453; also: potency is read from the fitted curve at half-maximal effect; nearly all actives have a fitted effect of over 65% in size
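Rat TrxR1 (90 nM in the dispensed reagent) was pre-reduced with 400 uM NADPH for 5 min at room temperature, then incubated with compound for 15 min. After 400 uM selenite was added, NADPH fluorescence (Ex 340/Em 450 nm) was followed for 8 min.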
PI4K2A inh = PI4K2A (human) kinase inhibition. AID 1346378. purified PI4K2A, ADP-Glo luminescence, 1 h; active compounds read low. Q9BTU6. activity change, negative = inhibition, % at 76.9 µM. 420,000 tested, 0.13% active; in the data active = activity change below about -50%; inconclusive = mostly about -30% to -49%;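 also: -100% = wells without enzyme as full effect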
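PI4K2A activity was measured by ADP-Glo luminescence: enzyme (4 ug/mL stock) and phosphatidylinositol (1.2 mM stock) in Tris pH 7.5/MgCl2/EGTA/Triton X-100 buffer were reacted with ATP (300 microM stock) for one hour at ambient temperature.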
GALK inhibitor = galactokinase (human) inhibition. P51570. Purified GALK, Kinase-Glo residual ATP luminescence. Potency, µM (top dose mostly 57.5 µM), for inactives: at the top dose activity change, negative = inhibition, hits mostly inhibitors. 270,000 tested, 0.007% active; also: potency is read from the fitted curve at half-maximal effect
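Human GALK (5 nM) with 35 uM ATP and 100 uM galactose in 20 mM HEPES pH 8.0, 5 mM MgCl2, 60 mM NaCl, 1 mM DTT, 0.01% BSA. After 1 h at room temperature, leftover ATP was read by Kinase-Glo Plus luminescence.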
Integrin act MD = activates integrin-mediated alleviation for muscular dystrophy; alpha7betagal myoblasts, beta-gal FDG fluorescence, 48 h; Potency, µM (doses to about 38.3 µM), inactives show at the highest dose activation, actives largely listed as activators; 350,000 tested, 0.064% active; AID 624291;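 also: potency is read from the fitted curve at half-maximal effect; 100% = response of the positive control SU9516; nearly all actives have a fitted effect of over 60% in size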
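Alpha7betagal+/- myoblasts (passage 13) were plated 16-24 hr, then exposed to compounds (1:260 dilution of DMSO stock) for 48 hours at 37C. After MPER lysis, β-galactosidase reporter activity was read as FDG fluorescence (ex 480/em 540) after 30 minutes.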
Numbers without * were called inactive; u = inconclusive; x = no result given; ! = not confirmed by another sample; [ ] = dose if it differs, or a comment. Unless noted, calls follow the shape of the dose curve; as a rule, active = well fitted curve in the direction sought with a large enough effect; inconclusive = small, poorly fitted or top-dose-only effect, or another doubt; inactive = no such curve, though single readings can be large; an effect the other way counts as inactive or inconclusive. Unless noted, % is scaled to controls: 0 for no effect and ±100 for the full control effect.

SMILES	TrxR1 substrate	LDHA block	TrxR1 inh	PI4K2A inh	GALK inhibitor	Integrin act MD
COc1ccccc1C(=O)NCCC(=O)N(Cc1ccco1)Cc1cccs1	-7%	-7	u	0	4%	-16%
N#Cc1ccc(Cn2c(CN3CCOCC3)nc3scc(-c4cccs4)c3c2=O)cc1	x	1	x	x	x	x
Cc1cc(=O)n2c(C(=O)Nc3ccc(F)c(Cl)c3)c(C(=O)Nc3cccc(C)c3C)sc2n1	3%	-1	14%	0	x	x
COC(=O)c1ccc(NC(=O)C(=O)c2cccn2C)cc1	-4%	0	6%[57.1 µM]	-82*	14%	25%
CCCCNC(=O)c1ccccc1NC(=O)Cn1cnc2c1c(=O)n(C)c(=O)n2C	x	-22	x	x	x	x
CC(C)CNC(=O)C1Nc2ccc(C(F)(F)F)cc2C2C=CCC12 (stereo unspecified)	-2%[57.1 µM]	-8	-15%[57.1 µM]	-1	x	-2%
Cc1ccc(CNC(=O)c2ccc(Nc3cc(-c4ccc(F)cc4)ncn3)cc2)o1	x	-8	x	x	x	x
CCc1ccc(OCC(=O)OCC(=O)c2cc3ccccc3o2)cc1	x	0	x	x	x	x
O=C(NCC(c1ccco1)S(=O)(=O)c1ccccc1)c1ccc2c(c1)OCO2 (stereo unspecified)	x	5	x	x	x	x
COc1cc2c(cc1OC)C(c1ccccc1)N(C(=O)CCl)CC2 (stereo unspecified)	3%	-1	4.5µM*	13	-6%	-73%
CSc1cccc(NS(=O)(=O)c2cn(C)c(C)n2)c1	-1%[57.1 µM]	-6	15%[57.1 µM]	-4	x	x
CN1N=C(N)c2cn(C3OC(COP(=O)(O)O)C(O)C3O)c3ncnc1c23 (stereo unspecified)	6%[57.1 µM]	-32*	13%[11.4 µM]	-23	x	-2%
CCCC(=O)Oc1ccc2c(C)cc(=O)oc2c1	73%	-8	u	2	4%	4%
Cc1nc([N+](=O)[O-])c(Br)n1CC(=O)c1ccc2ccccc2c1	-5%	1	11µM*	3	-1%	-42%
O=C(/C=C/c1ccco1)NC(=S)Nc1ccc(N2CCCC2)cc1	-18%	12	50µM*	-12	0%	-21%
Cc1[nH]n(-c2ccc(F)cc2)c(=O)c1CCC(=O)Nc1ccc(C#N)cc1	x	-30*	x	x	x	x
CCOC(=O)c1cc(OC(=O)c2cccs2)n(-c2ccccc2)n1	4%	-6	22µM*	4	-4%	15%
Cc1ccc(N(CC(O)COCc2ccco2)S(=O)(=O)c2ccc(C)cc2)cc1 (stereo unspecified)	4%	2	7.1µM*	-23	-4%	-26%
CC(=O)Nc1nonc1-c1nc2ccccc2n1CC1CC1	8%	-4	6%	-6	0%	u
CS(=O)(=O)c1nc(-c2ccc(F)cc2)cc(C(F)(F)F)n1	18%	-9	18µM*	6	-4%	-16%
Cc1ccc(F)cc1NC(=S)NCc1ccccc1	x	0	x	x	x	x
CC(Nc1ccc(F)cc1)=[N+](C)CCNS(=O)(=O)c1ccc(Cl)cc1	-5%	-21	79µM*	-5	1%	6%
O=C(CSC1=NS(=O)(=O)c2ccccc21)Nc1ccccc1	6%[57.1 µM]	0	7.9µM*	-14	2%	-5%
Cn1cccc1-c1nc2ccc(NC(=O)c3cccs3)cc2[nH]1	-8%	-2	-22%	9	0%	19%
CCOC(=O)N1CCN(C(=O)c2ccc3c(c2)NC(=O)/C(=C\c2ccc(OC)c(OC)c2)S3)CC1	-6%	0	25µM*	-3	7%	-9%
O=C(NCCc1c[nH]c2ccccc12)c1cc2ccccc2[nH]1	x	1	x	x	x	x
Cc1ccc(S(=O)(=O)/N=C2/NC(=O)/C(=C/c3ccc(Br)o3)S2)cc1	-8%	u	28µM*	1	-28%	4%
CC(=O)Oc1cccc(N2C(=O)C3C(C2=O)C2C=CC3C23CC3)c1 (stereo unspecified)	2%	0	-17%	8	2%	-12%
CCOC(=O)c1[nH]c(=O)[nH]c1COC(=O)c1cc2ccccc2o1	1%	-4	3.2µM*	0	3%	-3%
